This passage reports binding signal results from article PMC7862700, “An all-to-all approach to the identification of sequence-specific readers for epigenetic DNA modifications on cytosine”.

Common to all, as to experiment: DAPPL (digital affinity profiling via proximity ligation, sequencing); 10 mM Tris-HCl pH 7.5, 50 mM NaCl, 1 mM DTT, 4% glycerol, room temperature, 30 min; GST-TFs on glutathione beads, 16-mer random dsDNA library, 0.1% formaldehyde crosslink after washing; high values mean tight binding
For experiment [1], the target named is T1, FLI1 (Homo sapiens, UniProt Q01543 1-452).
T1 sequence: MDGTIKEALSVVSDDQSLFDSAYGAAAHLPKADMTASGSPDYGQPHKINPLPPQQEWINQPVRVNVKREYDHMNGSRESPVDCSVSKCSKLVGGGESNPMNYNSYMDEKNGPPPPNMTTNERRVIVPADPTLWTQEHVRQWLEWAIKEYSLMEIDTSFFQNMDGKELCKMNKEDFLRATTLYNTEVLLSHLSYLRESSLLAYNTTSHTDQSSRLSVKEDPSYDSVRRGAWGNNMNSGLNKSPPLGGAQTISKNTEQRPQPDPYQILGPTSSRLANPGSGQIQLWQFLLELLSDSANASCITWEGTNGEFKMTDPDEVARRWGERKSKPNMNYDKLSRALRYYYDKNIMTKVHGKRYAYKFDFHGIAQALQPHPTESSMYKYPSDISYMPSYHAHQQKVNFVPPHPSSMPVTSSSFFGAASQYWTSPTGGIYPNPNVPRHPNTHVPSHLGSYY
The conditions noted are these: protein: recombinant; tags: N-terminal GST; dsDNA, one strand shown. The procedure, abridged: (§1)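 Sequencing on an Illumina NextSeq500 followed washing, crosslinking with 0.1% formaldehyde, proximity ligation (BsaI/T4 ligase, 1 h, 37 °C) and PCR amplification of pools that had been incubated for 30 min at room temperature with 200 nmole of a random double-stranded 16-mer DNA library in Tris/NaCl/DTT/glycerol buffer. Each pool held DNA-barcoded human transcription factors, expressed in yeast as GST fusions and captured on glutathione beads, plus a tag-only sample. Binding signal is a hexamer's read frequency for a factor divided by its frequency in the tag-only sample.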

Experiment [2] deals with T2, ELK1 (Homo sapiens, UniProt P19419 1-428).
T2 sequence: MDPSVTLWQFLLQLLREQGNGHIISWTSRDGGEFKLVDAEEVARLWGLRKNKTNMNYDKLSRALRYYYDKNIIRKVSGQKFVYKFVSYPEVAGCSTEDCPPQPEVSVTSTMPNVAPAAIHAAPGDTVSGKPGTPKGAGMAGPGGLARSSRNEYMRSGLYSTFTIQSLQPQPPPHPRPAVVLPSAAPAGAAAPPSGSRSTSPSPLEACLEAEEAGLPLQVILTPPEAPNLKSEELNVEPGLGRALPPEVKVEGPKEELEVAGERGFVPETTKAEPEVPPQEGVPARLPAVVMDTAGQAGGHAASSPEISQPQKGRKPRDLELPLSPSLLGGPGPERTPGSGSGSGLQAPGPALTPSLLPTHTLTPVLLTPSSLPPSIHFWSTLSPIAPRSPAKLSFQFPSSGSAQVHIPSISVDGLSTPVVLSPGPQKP
The conditions noted are these: protein: recombinant; tags: N-terminal GST; dsDNA, one strand shown. A digest of the protocol: as §1

Experiment [3] deals with T3, GABPA (Homo sapiens, UniProt Q06546 1-454).
T3 sequence: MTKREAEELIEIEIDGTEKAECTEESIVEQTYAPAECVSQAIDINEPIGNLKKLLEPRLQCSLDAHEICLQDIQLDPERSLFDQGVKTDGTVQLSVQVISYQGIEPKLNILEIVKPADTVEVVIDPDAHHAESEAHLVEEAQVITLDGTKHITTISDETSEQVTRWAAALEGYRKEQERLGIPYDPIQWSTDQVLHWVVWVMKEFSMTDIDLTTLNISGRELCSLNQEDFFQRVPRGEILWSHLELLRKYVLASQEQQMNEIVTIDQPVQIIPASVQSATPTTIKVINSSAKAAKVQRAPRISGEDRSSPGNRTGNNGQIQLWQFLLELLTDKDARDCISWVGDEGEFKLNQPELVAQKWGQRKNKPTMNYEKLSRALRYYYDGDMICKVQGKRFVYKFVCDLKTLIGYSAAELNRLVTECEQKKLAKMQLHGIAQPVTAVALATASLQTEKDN
The conditions noted are these: protein: recombinant; tags: N-terminal GST; dsDNA, one strand shown. A digest of the protocol: as §1

In experiment [4] the target is T4, ERG (Homo sapiens, UniProt P11308 1-479).
T4 sequence: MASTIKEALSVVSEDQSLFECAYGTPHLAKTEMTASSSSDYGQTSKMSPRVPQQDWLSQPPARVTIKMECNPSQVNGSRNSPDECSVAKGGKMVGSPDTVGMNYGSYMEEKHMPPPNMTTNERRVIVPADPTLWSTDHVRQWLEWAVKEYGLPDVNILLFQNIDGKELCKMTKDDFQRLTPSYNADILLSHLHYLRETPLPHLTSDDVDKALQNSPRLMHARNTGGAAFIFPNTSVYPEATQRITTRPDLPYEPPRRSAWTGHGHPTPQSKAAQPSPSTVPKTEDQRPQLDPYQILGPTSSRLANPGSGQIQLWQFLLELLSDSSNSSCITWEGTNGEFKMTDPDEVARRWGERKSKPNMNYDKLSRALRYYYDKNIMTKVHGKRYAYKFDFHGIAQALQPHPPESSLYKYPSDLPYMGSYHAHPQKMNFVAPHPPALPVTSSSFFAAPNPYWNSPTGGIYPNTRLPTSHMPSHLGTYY
The conditions noted are these: protein: recombinant; tags: N-terminal GST; dsDNA, one strand shown. A digest of the protocol:
as §1

The target of experiment [5] is ELF1 (Homo sapiens, UniProt P32519 1-619). The conditions noted are these: protein: recombinant; tags: N-terminal GST; dsDNA, one strand shown. A digest of the protocol: as §1
Experiment [6] addresses T5, EHF (Homo sapiens, UniProt Q9NZC4 1-300).
T5 sequence: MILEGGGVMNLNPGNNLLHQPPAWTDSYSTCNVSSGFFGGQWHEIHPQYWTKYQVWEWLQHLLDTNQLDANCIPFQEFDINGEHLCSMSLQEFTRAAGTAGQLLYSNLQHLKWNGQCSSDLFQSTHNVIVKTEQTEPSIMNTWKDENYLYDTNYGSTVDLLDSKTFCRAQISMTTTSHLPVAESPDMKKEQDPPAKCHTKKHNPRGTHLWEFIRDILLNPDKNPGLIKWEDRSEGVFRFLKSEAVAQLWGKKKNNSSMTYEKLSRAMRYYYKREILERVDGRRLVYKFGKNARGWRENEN
The conditions noted are these: protein: recombinant; tags: N-terminal GST; dsDNA, one strand shown. The procedure, abridged:
as §1

The target of experiment [7] is SPI1 (Homo sapiens, UniProt P17947 1-270). The note with it: protein: recombinant; tags: N-terminal GST; dsDNA, one strand shown. The procedure, abridged: as §1
Experiment [8] concerns the target SPIB (Homo sapiens, UniProt Q01892 1-262). The note with it: protein: recombinant; tags: N-terminal GST; dsDNA, one strand shown. A digest of the protocol:
as §1

For experiment [9], the target named is T6, FEV (Homo sapiens, UniProt Q99581 1-238).
T6 sequence: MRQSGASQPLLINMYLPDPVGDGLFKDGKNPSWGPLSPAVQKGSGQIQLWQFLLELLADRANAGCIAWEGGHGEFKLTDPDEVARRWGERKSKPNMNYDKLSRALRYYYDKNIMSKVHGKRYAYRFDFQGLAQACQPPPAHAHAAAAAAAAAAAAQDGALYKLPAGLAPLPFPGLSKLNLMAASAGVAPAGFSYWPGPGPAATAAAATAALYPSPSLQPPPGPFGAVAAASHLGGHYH
The note with it: protein: recombinant; tags: N-terminal GST; dsDNA, one strand shown. The procedure, abridged:
as §1

Experiment [10] has as its target ETV5 (Homo sapiens, UniProt P41161 1-510). The conditions noted are these: protein: recombinant; tags: N-terminal GST; dsDNA, one strand shown. A digest of the protocol: as §1
In experiment [11] the target is HSF1 (Homo sapiens, UniProt Q00613 1-529). The conditions noted are these: protein: recombinant; tags: N-terminal GST; chain copies: 3; dsDNA, one strand shown. A digest of the protocol:
as §1

Experiment [12] deals with T7, SPIC (Homo sapiens, UniProt Q8N5J4 1-248).
T7 sequence: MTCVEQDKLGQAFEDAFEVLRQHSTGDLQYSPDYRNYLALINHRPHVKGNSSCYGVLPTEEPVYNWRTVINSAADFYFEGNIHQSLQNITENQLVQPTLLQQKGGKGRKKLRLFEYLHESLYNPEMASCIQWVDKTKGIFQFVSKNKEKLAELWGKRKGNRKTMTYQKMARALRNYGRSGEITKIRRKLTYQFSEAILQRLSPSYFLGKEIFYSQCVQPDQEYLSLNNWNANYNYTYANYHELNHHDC
The conditions noted are these: protein: recombinant; tags: N-terminal GST; dsDNA, one strand shown. The procedure, abridged: as §1

The target in experiment [13] is ELF4 (Homo sapiens, UniProt Q99607 1-663). The conditions noted are these: protein: recombinant; tags: N-terminal GST; dsDNA, one strand shown. A digest of the protocol:
as §1

The target of experiment [14] is T8, ELK4 (Homo sapiens, UniProt P28324-2 1-405).
T8 sequence: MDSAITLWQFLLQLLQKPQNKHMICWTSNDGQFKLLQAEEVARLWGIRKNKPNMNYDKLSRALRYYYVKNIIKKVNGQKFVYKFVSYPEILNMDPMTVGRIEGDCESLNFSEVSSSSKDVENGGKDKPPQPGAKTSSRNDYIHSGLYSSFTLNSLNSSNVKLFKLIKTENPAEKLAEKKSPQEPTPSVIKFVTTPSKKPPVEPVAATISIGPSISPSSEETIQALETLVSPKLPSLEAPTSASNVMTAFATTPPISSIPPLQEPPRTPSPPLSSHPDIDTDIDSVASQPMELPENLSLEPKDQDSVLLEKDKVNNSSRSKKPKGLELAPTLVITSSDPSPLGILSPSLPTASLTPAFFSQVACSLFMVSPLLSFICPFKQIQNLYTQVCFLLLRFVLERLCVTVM
The note with it: protein: recombinant; tags: N-terminal GST; dsDNA, one strand shown. A digest of the protocol: as §1

In experiment [15] the target is T9, ETV2 (Homo sapiens, UniProt O00321 1-342).
T9 sequence: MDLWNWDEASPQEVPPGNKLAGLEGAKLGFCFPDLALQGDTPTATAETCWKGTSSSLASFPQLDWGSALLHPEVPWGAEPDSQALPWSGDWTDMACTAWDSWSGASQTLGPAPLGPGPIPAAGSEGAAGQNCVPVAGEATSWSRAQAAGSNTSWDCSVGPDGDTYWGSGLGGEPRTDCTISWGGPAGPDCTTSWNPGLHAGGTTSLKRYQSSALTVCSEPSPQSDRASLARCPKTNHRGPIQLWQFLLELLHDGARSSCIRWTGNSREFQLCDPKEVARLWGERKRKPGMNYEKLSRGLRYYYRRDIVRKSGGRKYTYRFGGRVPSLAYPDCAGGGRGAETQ
The note with it: protein: recombinant; tags: N-terminal GST; dsDNA, one strand shown. The procedure, abridged:
as §1

In experiment [16] the target is T10, ELF3 (Homo sapiens, UniProt P78545 1-371).
T10 sequence: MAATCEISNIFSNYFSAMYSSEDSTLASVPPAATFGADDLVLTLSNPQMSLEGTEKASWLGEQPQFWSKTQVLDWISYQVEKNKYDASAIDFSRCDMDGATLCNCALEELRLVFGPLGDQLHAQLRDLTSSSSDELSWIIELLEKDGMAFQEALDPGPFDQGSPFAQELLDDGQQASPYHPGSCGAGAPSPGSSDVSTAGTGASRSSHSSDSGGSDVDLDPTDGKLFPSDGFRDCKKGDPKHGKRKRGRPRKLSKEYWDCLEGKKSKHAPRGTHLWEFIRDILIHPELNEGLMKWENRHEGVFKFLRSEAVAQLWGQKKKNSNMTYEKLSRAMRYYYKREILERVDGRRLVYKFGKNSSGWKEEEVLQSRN
The note with it: protein: recombinant; tags: N-terminal GST; dsDNA, one strand shown. The procedure, abridged:
as §1

For experiment [17], the target named is CRX (Homo sapiens, UniProt O43186 1-299). The conditions noted are these: protein: recombinant; tags: N-terminal GST; dsDNA, one strand shown. A digest of the protocol:
as §1

Experiment [18] addresses ETV1 (Homo sapiens, UniProt P50549 1-477). The note with it: protein: recombinant; tags: N-terminal GST; dsDNA, one strand shown. A digest of the protocol: as §1

Chain of ELF1 (P32519 whole entry): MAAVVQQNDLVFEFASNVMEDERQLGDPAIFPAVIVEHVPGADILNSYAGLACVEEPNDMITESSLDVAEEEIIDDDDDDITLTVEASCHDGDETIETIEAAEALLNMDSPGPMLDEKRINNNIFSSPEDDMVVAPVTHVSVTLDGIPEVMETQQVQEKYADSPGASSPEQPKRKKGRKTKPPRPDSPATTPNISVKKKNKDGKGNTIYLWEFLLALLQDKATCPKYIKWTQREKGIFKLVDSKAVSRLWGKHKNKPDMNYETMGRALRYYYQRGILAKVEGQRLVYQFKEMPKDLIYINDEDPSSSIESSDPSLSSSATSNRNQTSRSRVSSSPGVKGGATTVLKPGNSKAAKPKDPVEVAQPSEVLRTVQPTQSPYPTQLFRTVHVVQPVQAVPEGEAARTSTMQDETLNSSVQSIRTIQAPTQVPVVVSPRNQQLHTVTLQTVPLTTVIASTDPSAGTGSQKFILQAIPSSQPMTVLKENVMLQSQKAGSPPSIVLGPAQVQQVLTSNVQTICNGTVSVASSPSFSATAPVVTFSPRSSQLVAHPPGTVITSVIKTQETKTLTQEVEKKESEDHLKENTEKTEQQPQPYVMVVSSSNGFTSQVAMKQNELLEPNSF
Chain of SPIB (Q01892 whole entry): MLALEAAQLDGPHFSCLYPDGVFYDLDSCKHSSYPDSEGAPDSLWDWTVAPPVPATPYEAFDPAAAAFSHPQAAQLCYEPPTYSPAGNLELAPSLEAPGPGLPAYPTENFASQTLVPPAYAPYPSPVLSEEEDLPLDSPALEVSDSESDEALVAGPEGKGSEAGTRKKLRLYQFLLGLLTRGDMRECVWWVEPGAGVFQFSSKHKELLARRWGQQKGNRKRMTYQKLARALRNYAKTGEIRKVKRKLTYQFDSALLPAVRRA
Chain of HSF1 (Q00613 whole entry): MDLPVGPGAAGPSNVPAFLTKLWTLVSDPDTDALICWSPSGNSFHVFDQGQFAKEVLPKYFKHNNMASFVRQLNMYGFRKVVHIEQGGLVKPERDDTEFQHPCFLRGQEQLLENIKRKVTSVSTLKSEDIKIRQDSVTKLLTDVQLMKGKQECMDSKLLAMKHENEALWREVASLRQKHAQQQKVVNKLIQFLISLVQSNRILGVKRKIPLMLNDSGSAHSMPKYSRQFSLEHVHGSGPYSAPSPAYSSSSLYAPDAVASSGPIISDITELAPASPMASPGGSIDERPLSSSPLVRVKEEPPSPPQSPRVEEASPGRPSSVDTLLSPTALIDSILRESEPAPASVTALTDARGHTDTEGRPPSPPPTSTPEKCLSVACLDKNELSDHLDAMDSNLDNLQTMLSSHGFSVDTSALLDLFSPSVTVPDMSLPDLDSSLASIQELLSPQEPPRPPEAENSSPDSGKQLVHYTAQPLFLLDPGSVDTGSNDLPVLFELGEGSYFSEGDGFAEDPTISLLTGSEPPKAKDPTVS
Chain of ETV1 (P50549 whole entry): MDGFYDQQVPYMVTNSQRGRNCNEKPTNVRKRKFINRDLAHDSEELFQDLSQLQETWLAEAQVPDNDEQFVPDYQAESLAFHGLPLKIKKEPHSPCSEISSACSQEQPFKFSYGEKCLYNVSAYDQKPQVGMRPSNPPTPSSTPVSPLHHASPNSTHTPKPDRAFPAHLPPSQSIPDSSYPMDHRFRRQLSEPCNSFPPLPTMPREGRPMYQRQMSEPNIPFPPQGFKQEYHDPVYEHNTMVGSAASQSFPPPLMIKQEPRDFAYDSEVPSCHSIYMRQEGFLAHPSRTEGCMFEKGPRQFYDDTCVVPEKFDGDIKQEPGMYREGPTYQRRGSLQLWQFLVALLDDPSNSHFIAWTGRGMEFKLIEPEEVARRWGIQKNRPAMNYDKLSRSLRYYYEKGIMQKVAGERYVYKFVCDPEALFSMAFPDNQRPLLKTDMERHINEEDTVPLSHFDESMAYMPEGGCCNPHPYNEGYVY
Chain of ELF4 (Q99607 whole entry): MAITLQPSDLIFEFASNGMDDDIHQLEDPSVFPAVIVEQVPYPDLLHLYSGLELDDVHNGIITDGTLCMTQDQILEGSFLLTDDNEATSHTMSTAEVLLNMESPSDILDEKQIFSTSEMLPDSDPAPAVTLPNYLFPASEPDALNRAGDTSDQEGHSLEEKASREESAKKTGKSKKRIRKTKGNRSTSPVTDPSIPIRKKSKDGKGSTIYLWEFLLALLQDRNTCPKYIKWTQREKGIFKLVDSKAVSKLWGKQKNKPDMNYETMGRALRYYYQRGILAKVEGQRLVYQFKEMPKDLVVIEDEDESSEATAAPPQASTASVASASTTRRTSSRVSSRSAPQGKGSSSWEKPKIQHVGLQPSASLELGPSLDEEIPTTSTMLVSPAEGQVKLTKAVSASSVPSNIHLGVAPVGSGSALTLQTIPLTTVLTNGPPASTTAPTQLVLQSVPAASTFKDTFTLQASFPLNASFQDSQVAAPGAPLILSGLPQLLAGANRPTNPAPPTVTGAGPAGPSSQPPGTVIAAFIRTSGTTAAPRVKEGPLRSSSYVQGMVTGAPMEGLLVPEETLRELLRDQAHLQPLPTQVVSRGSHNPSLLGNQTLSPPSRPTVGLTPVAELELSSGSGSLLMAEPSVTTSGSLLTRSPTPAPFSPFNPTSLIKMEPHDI
Chain of ETV5 (P41161 whole entry): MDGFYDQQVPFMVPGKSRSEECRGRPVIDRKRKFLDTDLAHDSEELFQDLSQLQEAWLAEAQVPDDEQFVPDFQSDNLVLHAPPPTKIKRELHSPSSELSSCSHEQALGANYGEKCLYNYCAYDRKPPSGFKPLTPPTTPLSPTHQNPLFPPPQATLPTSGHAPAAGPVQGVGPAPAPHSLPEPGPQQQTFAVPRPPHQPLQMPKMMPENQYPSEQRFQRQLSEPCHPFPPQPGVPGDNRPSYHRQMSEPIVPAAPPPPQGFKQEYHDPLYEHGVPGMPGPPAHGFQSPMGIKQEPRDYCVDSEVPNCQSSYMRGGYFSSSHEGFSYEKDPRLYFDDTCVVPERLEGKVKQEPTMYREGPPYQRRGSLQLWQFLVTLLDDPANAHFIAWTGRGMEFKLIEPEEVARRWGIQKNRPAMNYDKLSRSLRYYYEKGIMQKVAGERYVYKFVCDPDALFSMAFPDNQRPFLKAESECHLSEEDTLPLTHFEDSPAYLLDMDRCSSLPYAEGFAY
Chain of CRX (O43186 whole entry): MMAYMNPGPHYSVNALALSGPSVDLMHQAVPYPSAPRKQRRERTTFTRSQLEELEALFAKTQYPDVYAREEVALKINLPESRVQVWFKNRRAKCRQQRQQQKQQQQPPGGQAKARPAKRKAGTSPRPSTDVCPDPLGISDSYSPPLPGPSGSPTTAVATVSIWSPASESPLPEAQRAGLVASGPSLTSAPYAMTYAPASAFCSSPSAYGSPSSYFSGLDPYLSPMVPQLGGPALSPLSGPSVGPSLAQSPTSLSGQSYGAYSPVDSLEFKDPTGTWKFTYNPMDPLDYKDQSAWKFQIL

Consider TCTATG, for which the binding signal is 1.12 fold enrichment (6-mer frequency, TF over GST control) in [1]; 1.2 fold enrichment (6-mer frequency, TF over GST control) in experiment [2]; 1.21 fold enrichment (6-mer frequency, TF over GST control) in [3]; 1.03 fold enrichment (6-mer frequency, TF over GST control) in experiment [4]; 1.12 fold enrichment (6-mer frequency, TF over GST control) in [5]; 1.13 fold enrichment (6-mer frequency, TF over GST control) in [6]. The binding signal is 1.09 fold enrichment (6-mer frequency, TF over GST control) in experiment [7]; 1.12 fold enrichment (6-mer frequency, TF over GST control) in experiment [8]; 1.06 fold enrichment (6-mer frequency, TF over GST control) in [9]; 1.1 fold enrichment (6-mer frequency, TF over GST control) in experiment [10]; 1.16 fold enrichment (6-mer frequency, TF over GST control) in experiment [11]; 1.11 fold enrichment (6-mer frequency, TF over GST control) in experiment [12]. The binding signal is 1.14 fold enrichment (6-mer frequency, TF over GST control) in experiment [13]; 1.16 fold enrichment (6-mer frequency, TF over GST control) in experiment [14]; 1.25 fold enrichment (6-mer frequency, TF over GST control) in experiment [15]; 1.1 fold enrichment (6-mer frequency, TF over GST control) in [16]; 1.11 fold enrichment (6-mer frequency, TF over GST control) in experiment [17]; 1.1 fold enrichment (6-mer frequency, TF over GST control) in [18].
